# Several values for one entry are separate records, joined by “and”; a condition that tells them apart may be missing. Equal entries are not always repeated. Inconclusive results are not listed. Activity calls are given as the source filed them. Calls come from the whole dose curve; as a rule, active = well fitted inhibition curve with a large enough effect; inconclusive = small, poorly fitted or top-dose-only effect; inactive = flat fitted curve, though single readings scatter.
# System: KB-3-1
# Test: Cytotoxic Profiling of Annotated Libraries Using Quantitative High-Throughput Screening (AID 1296008); note: nearly all actives have a fitted effect of over 60% in size
# Settings: Five cell lines viability, CellTiter-Glo ATP luminescence, 48-72 h; max response: hits give low values
# Procedure, shortened: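 Compounds were pin-transferred onto cells and incubated 48 or 72 hr at 37 degree Celsius, 95% humidity. CellTiter-Glo was added, plates sat 10 min at room temperature, then ATP-coupled luminescence was imaged as the viability read-out.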
# % is set by controls: 0 for no effect and ±100 for the full control effect; potency is the fitted concentration of half-maximal effect.
Compound,max response,Potency
CC1CCCC(C)N1NC(=O)c1ccc(Cl)c(S(N)(=O)=O)c1 (stereo unspecified),1.28% (inactive),
CC1(C)S[C@@H]2[C@H](NC(=O)C3(N)CCCCC3)C(=O)N2[C@H]1C(=O)O,-2.76% (inactive),
C[C@@H](O)[C@H]1C(=O)N2C(C(=O)[O-])=C(SC3Cn4cnc[n+]4C3)[C@H](C)[C@H]12 (stereo partly specified),1.34% (inactive),
CC(=O)Oc1cc(C(F)(F)F)ccc1C(=O)O,0.097% (inactive),
C=CC1=C(C(=O)O)N2C(=O)[C@@H](NC(=O)/C(=N/OCC(=O)O)c3csc(N)n3)[C@H]2SC1 (stereo in doubt),-4.79% (inactive),
O=C(O)CCCC/C=C(\c1ccccc1)c1cccnc1,-9.78% (inactive),
[O]=[Bi][O][Bi]=[O],-13.6% (inactive),
OC[C@H]1O[C@@](CO)(O[C@H]2O[C@H](CO)[C@@H](O)[C@H](O)[C@H]2O)[C@@H](O)[C@@H]1O,8.24% (inactive),
CN(C)CCOc1ccc(/C(=C(/CCCl)c2ccccc2)c2ccccc2)cc1,-3.21% (inactive),
CCc1ncnc2cc(OC)c(OC)cc12,-4.18% (inactive),
COC(=O)[C@H]1[C@H]2C[C@@H]3c4[nH]c5cc(OC)ccc5c4CCN3C[C@H]2C[C@H](OC)[C@@H]1OC,14.2% (inactive),
C=Cc1c(C)c2cc3nc(cc4[nH]c(cc5nc(cc1[nH]2)C(C)=C5CCC(=O)OC)c(CCC(=O)O)c4C)[C@@]1(C)C3=CC=C(C(=O)OC)[C@H]1C(=O)OC,-15.7% (inactive),
CCOC(=O)c1c[nH]c2cc(OCC(C)C)c(OCC(C)C)cc2c1=O,5.44% (inactive),
C=N[C@@H](C(=O)N[C@@H]1C(=O)N2[C@@H]1SC(C)(C)[C@@H]2C(=O)O)c1ccccc1,0.762% (inactive),
CC(C)NCC(O)COc1ccccc1-n1cccc1 (stereo unspecified),24.4% (inactive),
CNC(=O)C[C@@H](N)C(=O)N[C@@H](C(=O)N[C@@H]1C(=O)N2[C@@H]1SC(C)(C)[C@@H]2C(=O)O)c1ccc(O)cc1,-18.5% (inactive),
O=C(OCc1ccccc1)c1cccnc1,-9.74% (inactive),
NC(=O)CC[C@@H]1NC(=O)[C@H](Cc2ccccc2)NC(=O)[C@H](Cc2ccc(O)cc2)NC(=O)[C@@H](N)CSSC[C@@H](C(=O)N2CCC[C@H]2C(=O)N[C@@H](CCCN=C(N)N)C(=O)NCC(N)=O)NC(=O)[C@H](CC(N)=O)NC1=O,22.3% (inactive) and -14.9% (inactive),

Compound,max response,Potency
C=C1[C@@H]2CC[C@@H](C2)C1(C)C,-10.2% (inactive),
Nc1ncnc2c1ncn2[C@H]1CC[C@@H](CO)O1,-2.72% (inactive),
O=C1CCC(c2ccccc2)(C2CCN(Cc3ccccc3)CC2)C(=O)N1 (stereo unspecified),17.5% (inactive),
CCCCCCCCCCCCOCCCN,-4.56% (inactive),
C=C1CC[C@H](O)CC1=C/C=C1\CCC[C@]2(C)[C@@H]([C@H](C)CC[C@@H](O)C(C)(C)O)CC[C@@H]12,6.41% (inactive),
CC(C)(C)CC(C)(C)c1ccc(OCCO)cc1,-16.2% (inactive),
CO[C@@]1(NC(=O)C2SC(=C(C(N)=O)C(=O)O)S2)C(=O)N2C(C(=O)O)=C(CSc3nnnn3C)CS[C@@H]21 (stereo partly specified),1.97% (inactive),
CCOC(C)OCC,-6.86% (inactive),
NCCCC[C@H](N)C(=O)O,0.45% (inactive),
OB(O)O,-9% (inactive),
CC1=CC(=C(c2ccc(N)cc2)c2ccc(N)cc2)C=CC1=N,,10.3 µM (active)
CCCCCCCCCCCCCCCCCC(=O)OCC(C)O (stereo unspecified),-14.3% (inactive),
CC(C)N1CCN(c2ccc(OC[C@H]3CO[C@](Cn4cncn4)(c4ccc(Cl)cc4Cl)O3)cc2)CC1,0.302% (inactive),
CCCCCCCCCCCCCCCCCCCCCC(=O)Nc1ccn([C@@H]2O[C@H](CO)[C@@H](O)[C@@H]2O)c(=O)n1,3.81% (inactive),
O=C1CCC(=O)N1CO,-1.35% (inactive),
CC1(C)[C@@H]2CC[C@@]1(C)[C@H](OC(=O)CSC#N)C2,3.19% (inactive),
Cc1c(C)c2c(c(C)c1OC(=O)CCC(=O)O)CC[C@@](C)(CCC[C@H](C)CCC[C@H](C)CCCC(C)C)O2,3.34% (inactive),
CC/C=C\C/C=C\C/C=C\C/C=C\C/C=C\C/C=C\CCC(=O)O,0.95% (inactive),

# From PubChem BioAssay (NCATS)
